Measurements reported in PubChem BioAssay (NCI).
This is part of a sample that, as a whole, favours compounds with a hit. Of some 83,000 tested, about 20% had one in any assay.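 How to read the values: 0–100, growth inhibition (40 = 60% inhibited); 0, no net growth; -100 to 0, cell death (-40 = 40% of starting cells died; -100 = all dead).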 The source made the active and inactive calls. How the source made its calls: active means growth percent below 10; inactive means the rest.

Experiments:
Assay in all cases: NCI-60 one-dose screen, 48 h (100 = growth as untreated, 0 = no growth, -100 = all killed)
Settings in all cases: 10 µM unless noted
SK-MEL-2 melanoma = test system: SK-MEL-2 melanoma
EKVX NSCLC = test system: EKVX NSCLC
SN12C renal = test system: SN12C renal
UO-31 renal = test system: UO-31 renal
TK-10 renal = test system: TK-10 renal
ACHN renal = test system: ACHN renal
CAKI-1 renal = test system: CAKI-1 renal
A498 renal = test system: A498 renal
CCRF-CEM leukemia = test system: CCRF-CEM leukemia
MOLT-4 leukemia = test system: MOLT-4 leukemia
SR leukemia = test system: SR leukemia
RPMI-8226 leukemia = test system: RPMI-8226 leukemia
OVCAR-8 ovarian = test system: OVCAR-8 ovarian
OVCAR-5 ovarian = test system: OVCAR-5 ovarian
OVCAR-4 ovarian = test system: OVCAR-4 ovarian
SK-OV-3 ovarian = test system: SK-OV-3 ovarian
IGROV1 ovarian = test system: IGROV1 ovarian
OVCAR-3 ovarian = test system: OVCAR-3 ovarian
HS 578T breast = test system: HS 578T breast
NCI/ADR-RES ovarian = test system: NCI/ADR-RES ovarian

Measured: growth

O=C(N/N=C/c1ccccc1O)c1ccncc1
inactive: SK-MEL-2 melanoma 55.9% | EKVX NSCLC 36.9% | SN12C renal 78% | UO-31 renal 33.5% | TK-10 renal 57.7% | ACHN renal 56.8% | CAKI-1 renal 41.3% | A498 renal 87.7% | CCRF-CEM leukemia 29.1% | SR leukemia 49.4% | RPMI-8226 leukemia 53.9% | OVCAR-8 ovarian 52.3% | OVCAR-5 ovarian 71.1% | OVCAR-4 ovarian 48.9% | SK-OV-3 ovarian 63.1% | IGROV1 ovarian 53.8% | OVCAR-3 ovarian 18.2% | HS 578T breast 94.3% | NCI/ADR-RES ovarian 38.1%
active: MOLT-4 leukemia 9.31%

CC(C)(C)c1nn(-c2ccccc2)c2c1C(=O)CSC(c1ccccc1Cl)N2 (stereo not given)
active: SR leukemia -13.8% | SK-OV-3 ovarian 7.26% | NCI/ADR-RES ovarian 0.0963%
inactive: SK-MEL-2 melanoma 45.5% | EKVX NSCLC 30.8% | SN12C renal 53.8% | UO-31 renal 29.2% | TK-10 renal 77.5% | ACHN renal 53.7% | CAKI-1 renal 10% | A498 renal 56.9% | CCRF-CEM leukemia 11.4% | MOLT-4 leukemia 20.9% | RPMI-8226 leukemia 42.9% | OVCAR-8 ovarian 35.7% | OVCAR-5 ovarian 46.8% | OVCAR-4 ovarian 72.5% | IGROV1 ovarian 30.3% | OVCAR-3 ovarian 11.3% | HS 578T breast 47.5%

O=C1SCN(Cc2ccccc2)CN1Cc1ccccc1
inactive: SK-MEL-2 melanoma 101% | EKVX NSCLC 101% | SN12C renal 96.3% | UO-31 renal 57.9% | TK-10 renal 111% | ACHN renal 107% | CAKI-1 renal 95.9% | A498 renal 78.2% | CCRF-CEM leukemia 61.3% | MOLT-4 leukemia 71.8% | RPMI-8226 leukemia 43.7% | OVCAR-8 ovarian 90.7% | OVCAR-5 ovarian 105% | OVCAR-4 ovarian 109% | SK-OV-3 ovarian 107% | IGROV1 ovarian 97.2% | OVCAR-3 ovarian 105% | HS 578T breast 95.5% | NCI/ADR-RES ovarian 100%
active: SR leukemia 8.82%

O=C(Nc1ccc([N+](=O)[O-])cc1)c1cc2ccccc2cc1O
inactive: OVCAR-5 ovarian 20.7% | IGROV1 ovarian 15.2% | OVCAR-3 ovarian 83.6%
active: SK-MEL-2 melanoma -66.7% | EKVX NSCLC 2.38% | SN12C renal 1.45% | UO-31 renal -7.29% | TK-10 renal -19.5% | ACHN renal -6.44% | CAKI-1 renal -13.7% | A498 renal -42.5% | CCRF-CEM leukemia 1.14% | MOLT-4 leukemia -7.97% | SR leukemia -17.1% | RPMI-8226 leukemia -26.9% | OVCAR-8 ovarian 0.735% | OVCAR-4 ovarian 1.96% | SK-OV-3 ovarian 9.58% | HS 578T breast -19.9% | NCI/ADR-RES ovarian -9.03%

O=c1c2cc(Cl)ccc2oc2ccc(OCCCCCN3CCCCCC3)cc12
inactive: SK-MEL-2 melanoma 96.5% | EKVX NSCLC 89.6% | SN12C renal 80.9% | UO-31 renal 78.6% | TK-10 renal 89.2% | ACHN renal 110% | CAKI-1 renal 94.6% | A498 renal 68.9% | CCRF-CEM leukemia 60.5% | MOLT-4 leukemia 48.5% | SR leukemia 47.5% | RPMI-8226 leukemia 60.3% | OVCAR-8 ovarian 82.1% | OVCAR-5 ovarian 97.9% | OVCAR-4 ovarian 91.8% | SK-OV-3 ovarian 78.9% | IGROV1 ovarian 90.6% | OVCAR-3 ovarian 81.5% | HS 578T breast 83% | NCI/ADR-RES ovarian 85.7%

COc1ccc(-c2cc(C(=O)Nc3ccc(C)cc3)nc3[nH]c(=O)sc23)cc1
active: A498 renal 9.83%
inactive: SK-MEL-2 melanoma 29.2% | EKVX NSCLC 73.3% | SN12C renal 58.2% | UO-31 renal 58.3% | TK-10 renal 61.1% | ACHN renal 90.2% | CAKI-1 renal 60.6% | CCRF-CEM leukemia 71.1% | MOLT-4 leukemia 81.5% | SR leukemia 76.8% | RPMI-8226 leukemia 47.2% | OVCAR-8 ovarian 77.1% | OVCAR-5 ovarian 100% | OVCAR-4 ovarian 71.7% | SK-OV-3 ovarian 68.4% | IGROV1 ovarian 70.3% | OVCAR-3 ovarian 80.1% | HS 578T breast 74.1% | NCI/ADR-RES ovarian 78.3%

c1ccc2c(N=NSc3ncnc4nc[nH]c34)c3ccccc3nc2c1
inactive: EKVX NSCLC 16.7% | TK-10 renal 36.4% | CAKI-1 renal 19.7% | HS 578T breast 53.6%
active: SK-MEL-2 melanoma -23.6% | SN12C renal 4.81% | UO-31 renal 4.86% | ACHN renal -27.8% | A498 renal -8% | CCRF-CEM leukemia -4.86% | MOLT-4 leukemia -17.4% | SR leukemia -28.1% | RPMI-8226 leukemia -1.28% | OVCAR-8 ovarian -25.7% | OVCAR-5 ovarian -9.11% | OVCAR-4 ovarian -8.92% | SK-OV-3 ovarian -14.2% | IGROV1 ovarian 6.28% | OVCAR-3 ovarian 5.13% | NCI/ADR-RES ovarian -33.4%

CN1CCCN(CCNc2nccc(-c3c(-c4cccc(O)c4)nc4sccn34)n2)S1(=O)=O
inactive: SK-MEL-2 melanoma 22.1% | EKVX NSCLC 84.9% | SN12C renal 38.1% | UO-31 renal 25.2% | TK-10 renal 92.4% | ACHN renal 22.9% | A498 renal 58.8% | CCRF-CEM leukemia 31.3% | MOLT-4 leukemia 37.8% | SR leukemia 13.9% | RPMI-8226 leukemia 81.7% | OVCAR-8 ovarian 60.1% | OVCAR-5 ovarian 80.6% | OVCAR-4 ovarian 51.5% | SK-OV-3 ovarian 15.5% | IGROV1 ovarian 13.7% | OVCAR-3 ovarian 60.6% | HS 578T breast 54.3% | NCI/ADR-RES ovarian 102%
active: CAKI-1 renal -25%

CN(C)CCCn1c(=O)c2cc([N+](=O)[O-])ccc2c2cnc3[nH]ccc3c21
inactive: SK-MEL-2 melanoma 53.7% | EKVX NSCLC 62.2% | SN12C renal 47% | UO-31 renal 33.1% | TK-10 renal 50.5% | ACHN renal 27.9% | CAKI-1 renal 79.5% | A498 renal 39.5% | RPMI-8226 leukemia 45.4% | OVCAR-8 ovarian 35.1% | OVCAR-5 ovarian 73.1% | OVCAR-4 ovarian 61% | SK-OV-3 ovarian 63.8% | IGROV1 ovarian 54.9% | OVCAR-3 ovarian 68.2% | HS 578T breast 75.3% | NCI/ADR-RES ovarian 51.7%
active: CCRF-CEM leukemia -26.4% | MOLT-4 leukemia 8.62% | SR leukemia -27.6%

COc1ccc2nc3cc(Cl)ccc3c(NC(=O)CSc3ccc(Cl)cc3)c2c1
active: SK-MEL-2 melanoma -88.5% | EKVX NSCLC -62.4% | SN12C renal -75.3% | UO-31 renal -96.1% | TK-10 renal -96.1% | ACHN renal -94.6% | CAKI-1 renal -90.8% | A498 renal -99% | CCRF-CEM leukemia 1.21% | MOLT-4 leukemia -52% | SR leukemia -10.1% | RPMI-8226 leukemia -41.4% | OVCAR-8 ovarian -63.8% | OVCAR-5 ovarian -87.2% | OVCAR-4 ovarian -96.8% | SK-OV-3 ovarian -94.2% | IGROV1 ovarian -91.5% | OVCAR-3 ovarian -96.4% | HS 578T breast -43.2% | NCI/ADR-RES ovarian -65%

NNC(=O)CSc1nc2scc(-c3ccccc3)c2c(=O)n1-c1ccccc1
inactive: SK-MEL-2 melanoma 101% | EKVX NSCLC 103% | SN12C renal 101% | UO-31 renal 76.2% | TK-10 renal 178% | ACHN renal 103% | CAKI-1 renal 106% | A498 renal 87.4% | CCRF-CEM leukemia 106% | MOLT-4 leukemia 96% | SR leukemia 83% | RPMI-8226 leukemia 109% | OVCAR-8 ovarian 123% | OVCAR-5 ovarian 98% | OVCAR-4 ovarian 92.8% | SK-OV-3 ovarian 120% | IGROV1 ovarian 102% | OVCAR-3 ovarian 99.5% | HS 578T breast 89.2% | NCI/ADR-RES ovarian 103%

CCN(CC)c1ccc(/C=N/NC(=O)c2ccc(S(C)(=O)=O)cc2)c(O)c1
active: UO-31 renal -1.73% | CCRF-CEM leukemia 6.94% | MOLT-4 leukemia 2.7% | SR leukemia 9.02%
inactive: SK-MEL-2 melanoma 19.5% | EKVX NSCLC 15.5% | SN12C renal 31.2% | TK-10 renal 30.5% | ACHN renal 17.1% | CAKI-1 renal 20.4% | A498 renal 45.3% | RPMI-8226 leukemia 21% | OVCAR-8 ovarian 16.8% | OVCAR-5 ovarian 32.5% | OVCAR-4 ovarian 34.7% | SK-OV-3 ovarian 39% | IGROV1 ovarian 21.2% | OVCAR-3 ovarian 33.4% | HS 578T breast 68% | NCI/ADR-RES ovarian 17.8%

Cc1ccc(C(CN(C)C)C(=O)c2ccccc2)cc1 (stereo not given)
inactive: SK-MEL-2 melanoma 49.7% | EKVX NSCLC 68.7% | SN12C renal 36.4% | UO-31 renal 53.5% | TK-10 renal 44.8% | CAKI-1 renal 52.4% | A498 renal 60.6% | OVCAR-8 ovarian 14.5% | OVCAR-5 ovarian 65.9% | OVCAR-4 ovarian 33.2% | SK-OV-3 ovarian 97.6% | IGROV1 ovarian 88.9% | HS 578T breast 83.5% | NCI/ADR-RES ovarian 49.7%
active: ACHN renal -2.93% | CCRF-CEM leukemia -9.16% | MOLT-4 leukemia -9.61% | SR leukemia -29.2% | RPMI-8226 leukemia -41% | OVCAR-3 ovarian -8.33%

NC(N)=NC1CCCCC1
inactive: SK-MEL-2 melanoma 101% | EKVX NSCLC 93% | SN12C renal 103% | UO-31 renal 84.7% | TK-10 renal 84.1% | ACHN renal 103% | CAKI-1 renal 93.9% | A498 renal 98.1% | CCRF-CEM leukemia 90.3% | MOLT-4 leukemia 92.5% | SR leukemia 92.6% | RPMI-8226 leukemia 85.6% | OVCAR-8 ovarian 98.5% | OVCAR-5 ovarian 109% | OVCAR-4 ovarian 105% | SK-OV-3 ovarian 107% | IGROV1 ovarian 107% | HS 578T breast 107% | NCI/ADR-RES ovarian 98%
active: OVCAR-3 ovarian -50.3%

CS(=O)(=O)c1ccc(C(=O)N/N=C/c2ccc3c(c2)OCO3)cc1
inactive: SK-MEL-2 melanoma 89.1% | EKVX NSCLC 100% | SN12C renal 99.2% | UO-31 renal 96.3% | TK-10 renal 106% | ACHN renal 105% | CAKI-1 renal 93% | A498 renal 94.6% | CCRF-CEM leukemia 87% | MOLT-4 leukemia 70.8% | SR leukemia 110% | RPMI-8226 leukemia 102% | OVCAR-8 ovarian 93.8% | OVCAR-5 ovarian 116% | OVCAR-4 ovarian 109% | SK-OV-3 ovarian 107% | IGROV1 ovarian 113% | OVCAR-3 ovarian 99.4% | HS 578T breast 100% | NCI/ADR-RES ovarian 110%

CCCCCN(CCCCC)C(=O)C(CCC(=O)O)NC(=O)c1ccc(Cl)c(Cl)c1 (stereo not given)
inactive: SK-MEL-2 melanoma 105% | EKVX NSCLC 109% | SN12C renal 100% | UO-31 renal 80.4% | TK-10 renal 124% | ACHN renal 100% | CAKI-1 renal 91.3% | A498 renal 83.8% | CCRF-CEM leukemia 114% | MOLT-4 leukemia 102% | SR leukemia 94.4% | RPMI-8226 leukemia 118% | OVCAR-8 ovarian 106% | OVCAR-5 ovarian 102% | OVCAR-4 ovarian 115% | SK-OV-3 ovarian 114% | IGROV1 ovarian 107% | OVCAR-3 ovarian 113% | HS 578T breast 102% | NCI/ADR-RES ovarian 106%
